Source: PubChem (National Center for Advancing Translational Sciences (NCATS))
CHX counter: Cycloheximide Counterscreen for Small Molecule Inhibitors of Shiga Toxin; AID 2314, 2010; cell reporter, cycloheximide protein synthesis inhibition counterscreen; max response, %; 300,000 compounds, 12% hits; in the data active = max response mostly above about 13%, no sharp cut-off; inactive = mostly below about 14%; also: read at 38.3 µM for the half of the compounds with a filed dose; 0% is about no effect
Pf growth 96h: Primary qHTS for delayed death inhibitors of the malarial parasite plastid, 96 hour incubation. Potency, µM (titrated, usually from 28.7 µM), for inactives: at the top dose activity change, negative = inhibition, most hits filed as inhibitors. P. falciparum luciferase reporter growth, 96 h. 320,000 compounds, 6.9% hits; also: potency is read from the fitted curve at half-maximal effect; % is scaled to controls: 0 for no effect and ±100 for the full control effect
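96 h incubation, 37 C, 5% CO2, of luciferase-reporter P. falciparum-infected RBCs (2% hematocrit, 0.05% parasitemia final) with test compounds; endpoint luminescence.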
Pf growth 48h: Primary qHTS for delayed death inhibitors of the malarial parasite plastid, 48 hour incubation | P. falciparum luciferase growth in erythrocytes, 48 h | Potency, µM (highest dose often 28.7 µM), inactives show at the top dose activity change, negative = inhibition, usual class: inhibitors | 310,000 compounds, 5.9% hits | AID 504832, 2011; also: potency is read from the fitted curve at half-maximal effect; % is scaled to controls: 0 for no effect and ±100 for the full control effect
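Luciferase-expressing P. falciparum in infected erythrocytes (2% hematocrit, 0.1% parasitemia final) in RPMI 1640/0.5% Albumax were exposed to compound for 48 hours at 37 C, 5% CO2; growth read as luminescence.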
Shiga inhibitor: A qHTS for Small Molecule Inhibitors of Shiga Toxin; 290,000 compounds, 9.2% hits; inhibition, % at 38.7 µM; AID 2315, 2010; Vero cells, Shiga toxin protein synthesis inhibition reporter; in the data active = inhibition mostly above about 28%, no sharp cut-off; inactive = mostly below about 43%; also: 0% is about no effect
SARS PLpro yeast: qHTS of Yeast-based Assay for SARS-CoV PLP; S. cerevisiae expressing SARS-CoV PLpro, growth rescue; Potency, µM (top dose mostly 32.9 µM), inactives show top-dose activity, positive = growth rescue, actives largely listed as activators; 330,000 compounds, 0.19% hits; calls by dose curve; also: potency is read from the fitted curve at half-maximal effect; 0% is about no effect; nearly all actives have a fitted effect of over 55% in size
AMA1-RON2 inh: qHTS for Inhibitors of AMA1-RON; Towards Development of Antimalarial Drug Lead: Primary Screen | Potency, µM (top dose mostly 58.2 µM), for inactives: top-dose activity change, negative = inhibition, hits mostly inhibitors | 360,000 compounds, 0.2% hits | AlphaScreen AMA1-biotinylated RON2 peptide binding;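 also: potency is read from the fitted curve at half-maximal effect; 0% = vehicle wells and -100% = peptide control; nearly all actives have a fitted effect of over 45% in size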
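AMA1 (3D7) with his tag at 25 nM final met compounds first, then biotinylated RON2 peptide at 25 nM; detection used donor plus acceptor beads, 10 µg/mL apiece, read by AlphaScreen after 30 min at room temperature.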
Starred values were filed as active, the others as inactive; i = inactive; ? = inconclusive; . = no result shown. Sampled rows, rich in hits. Any-hit rate of the full collection: about 19%. Unless noted, calls follow the shape of the dose curve; as a rule, active = well fitted curve in the direction sought with a large enough effect; inconclusive = small, poorly fitted or top-dose-only effect, or another doubt; inactive = no such curve, though single readings can be large; an effect the other way counts as inactive or inconclusive.

SMILES	CHX counter	Pf growth 96h	Pf growth 48h	Shiga inhibitor	SARS PLpro yeast	AMA1-RON2 inh
Cc1c(C(=O)OCC(C)C)[nH]c2c1C(=O)CC(c1ccco1)C2 (stereo not drawn)	10.2	0.0%	11.7µM*	17.8	16.0%	11.9%
O=C(c1ccc(Cl)c(S(=O)(=O)N2CCCCC2)c1)N1CCCC1	1.2	14.7%	-14.9%	-11.4	6.6%	-14.6%
C#CCOCCOCCOCCNc1nc(N2CCN(C(=O)CCCCCCCCCCNC(=O)[C@H](CCCCN)n3cc(CCO)nn3)CC2)nc(N2CCN(C(=O)CCCCCCCCCCNC(=O)[C@H](CCCN=C(N)N)n3cc(C[C@@H](C)CC)nn3)CC2)n1	.	4.65µM*	11.7µM*	.	0.0%	?
CC(=O)Nc1cccc(-c2nc3ccccc3s2)c1	35.6*	?	118.3%	97.9*	-3.3%	-1.1%
CCc1cc(=O)oc2c3c(cc(OCC(=O)NCc4ccco4)c12)OC(C)(C)CC3	33.2*	?	32.4%	34.4*	0.3%	-19.2%
COc1c(C(=O)Nc2ccccc2N2CCOCC2)cc2ccccc2c1Br	.	.	.	.	.	16.8%
COc1ccccc1C(=O)C1CCCN(C(=O)c2ccccc2C(C)=O)C1 (stereo not drawn)	32.7*	87.6%	-11.5%	48.7*	-5.2%	4.7%
Cc1ccc(C)c(S(=O)(=O)N2CCCOC2CNC(=O)C(=O)NCc2ccccn2)c1 (stereo not drawn)	1.5	-6.3%	-16.9%	-5.5	-2.0%	91.9%
COC(=O)c1ccc(NC(=O)c2sc3nc(-c4ccccc4)cn3c2C)cc1	-2.0	20.5%	?	18.3	3.8%	-7.2%
CC(C)NC(=O)c1cc(-c2ccc(F)cc2OC(C)C)n[nH]1	.	.	.	.	.	-3.8%
Cc1ccc(NC(=S)N2CCOCC2)cc1	-1.5	-4.5%	27.4%	18.3	4.7%	16.5%
CN1CCN(c2ccc(S(=O)(=O)N3CCOCC3)cc2)CC1	0.7	?	22.1%	-3.3	-1.9%	-5.5%
Cc1ccc(-c2ccc([C@H]3[C@H]4C=CC[C@@H](C)[C@@H]4C(=O)N3Cc3ccccc3)c(F)c2)cc1	-5.5	10.4µM*	11.7µM*	-5.7	-6.4%	0.0%
CCN(/C=N/c1sc2c(c1C#N)CCCCC2)CC	51.6*	165.4%	76.1%	66.9*	-9.5%	-4.6%
CCOc1ccc(C(=O)C(C)OC(=O)c2nc(Cl)ccc2Cl)cc1 (stereo not drawn)	.	92.5%	22.8%	.	0.7%	0.7%
COc1cccc2sc(Nc3nnc(-c4ccccc4Cl)o3)nc12	-0.3	1.31µM*	9.28µM*	-3.0	-36.2%	103.4%
O=C(Nc1cccc(F)c1)c1c(O)c2ccccc2[nH]c1=O	22.7*	?	60.4%	.	4.9%	19.2%
COc1ccc(CCNC(=O)CSc2ccc(-c3cccs3)nn2)cc1	8.6	?	4.0%	-10.2	-3.6%	12.7%
O=C(Nc1ccc2c(c1)CCC2)c1cnccn1	45.9*	-9.8%	161.6%	108.9*	-9.4%	16.9%
CC(C)CNC(=O)c1cc2nc(C3CC3)cc(C(F)(F)F)n2n1	.	.	.	.	.	-1.5%
COC(=O)c1cccnc1-n1c(=O)c2cccnc2n(Cc2ccc([N+](=O)[O-])cc2)c1=O	-2.0	?	10.4µM*	-11.4	-2.2%	-3.6%
CCOc1nc(-c2ccccc2)ccc1-c1noc(COC)n1	7.7	?	?	6.9	-31.6%	22.1%
COC(=O)c1sccc1NC(=O)c1ccc2c(c1)OCO2	7.1	.	25.6%	-8.3	1.3%	33.4%
CC(C)Sc1nc2sccc2c(=O)n1-c1ccccc1	-2.5	?	-15.2%	19.3	-1.3%	-6.1%
CC(=O)Cn1nnc(-c2ccc(C(F)(F)F)cc2)n1	26.9*	36.1%	47.9%	60.6*	0.7%	4.0%
CCCCNc1nc(-c2ccccc2)c(C(=O)OCC)cc1C#N	-2.3	?	?	5.6	-8.2%	202.5%
O=C(Nc1cccc(S(=O)(=O)N2CCCC2)c1)c1cc(-c2ccccn2)nc2ccccc12	8.1	?	11.7µM*	-9.3	-0.5%	5.1%
